Out of some 39,000 compounds screened, about 3,300 (8.5%) were called active. Only a selection was taken, and actives are over-represented in it overall.

The experiment relates to HepG2. Briefly: cytotoxicity call (relative viability < 0.9). The note with it: 10 µM.
Turning to `CCc1nc2ccccc2c(N)c1C`, the cytotoxicity call is “inactive”.

Regarding `CO[C@H](CN(C)S(=O)(=O)c1ccc(Cl)cc1)[C@@H](C)CN([C@@H](C)CO)S(=O)(=O)c1cccc(Cl)c1`, the cytotoxicity call was “inactive”.

As for `C[C@H]1CN([C@@H](C)CO)C(=O)c2cc(NC(=O)Cn3cnnn3)ccc2O[C@@H]1CN(C)Cc1ccc2c(c1)OCO2`, the cytotoxicity call is “inactive”.

Consider `C[C@@H]1CN([C@@H](C)CO)S(=O)(=O)c2ccc(Br)cc2O[C@H]1CN(C)C(=O)c1ccccc1`, for which the cytotoxicity call is “inactive”.

`C[C@@H]1CCCCO[C@@H](CN(C)Cc2ccc(Cl)c(Cl)c2)[C@@H](C)CN([C@H](C)CO)C(=O)c2cc(NC(=O)CCCN(C)C)ccc2O1`: the cytotoxicity call was “active”.

`C[C@@H]1CN([C@H](C)CO)C(=O)c2cc(NC(=O)c3ccncc3)ccc2O[C@H]1CN(C)Cc1ccc(-c2ccccc2)cc1`: the cytotoxicity call was “active”.

For the compound `COCC(=O)Nc1ccc2c(c1)C(=O)N(C)C[C@H](OC)[C@H](C)CN(Cc1cccc(F)c1)[C@@H](C)CO2`, the cytotoxicity call is “inactive”.

As for `C[C@H](CO)N1C[C@H](C)[C@@H](CN(C)Cc2ccc(C(=O)O)cc2)Oc2ncc(C#CCN(C)C)cc2C1=O`, the cytotoxicity call was “inactive”.

Turning to `C[C@H]1CN([C@@H](C)CO)C(=O)c2cc(C#Cc3ccccc3F)cnc2O[C@H]1CN(C)S(=O)(=O)c1ccccc1F`, the cytotoxicity call was “inactive”.

In the case of `Cc1noc(C)c1NC(=O)N(C)C[C@@H]1Oc2c(NC(=O)C3CC3)cccc2C(=O)N([C@H](C)CO)C[C@H]1C`, the cytotoxicity call is “inactive”.

With `CCCN(C)C[C@@H]1OCCCC[C@@H](C)Oc2ccc(NS(C)(=O)=O)cc2C(=O)N([C@H](C)CO)C[C@H]1C`, the cytotoxicity call is “inactive”.

Turning to `COCC(=O)Nc1ccc2c(c1)C(=O)N(C)C[C@@H](OC)[C@H](C)CN(C(=O)Cc1ccccn1)[C@H](C)CO2`, the cytotoxicity call is “inactive”.

For the compound `C[C@@H]1CCCCO[C@@H](CN(C)C(=O)NC2CCCCC2)[C@H](C)CN([C@@H](C)CO)C(=O)c2cc(NC(=O)NC3CCCCC3)ccc2O1`, the cytotoxicity call was “inactive”.

With `Cc1ccc(S(=O)(=O)N(C)C[C@H]2OCCCC[C@@H](C)Oc3ccc(NC(=O)Nc4ccc5c(c4)OCO5)cc3C(=O)N([C@H](C)CO)C[C@@H]2C)cc1`, the cytotoxicity call is “inactive”.

For `C[C@H](CO)N1C[C@H](C)[C@H](CN(C)C(=O)C2CCCCC2)Oc2cc(C#Cc3ccncc3)ccc2S1(=O)=O`, the cytotoxicity call was “active”.

Turning to `CN(C)Cc1cn(CC[C@H]2CC[C@@H](NS(=O)(=O)c3ccccc3)[C@H](CO)O2)nn1`, the cytotoxicity call is “inactive”.

With `C[C@H]1CN([C@@H](C)CO)C(=O)c2cc(NS(=O)(=O)c3cn(C)cn3)ccc2O[C@@H]1CN(C)Cc1ccccc1`, the cytotoxicity call is “inactive”.

For the compound `COc1ccc(S(=O)(=O)N(C)C[C@H]2Oc3ccc(NS(=O)(=O)c4cccs4)cc3C(=O)N([C@H](C)CO)C[C@H]2C)cc1`, the cytotoxicity call is “inactive”.

For the compound `C[C@@H]1CN([C@@H](C)CO)C(=O)c2cc(NS(=O)(=O)c3ccccc3)ccc2O[C@H]1CN(C)Cc1ccc(Oc2ccccc2)cc1`, the cytotoxicity call is “inactive”.

For `CC=Cc1ccc(OC)cc1`, the cytotoxicity call was “active”.

Regarding `COc1ccc2c3c([nH]c2c1)[C@H](CO)N(C[C@]13CCN(CC1)Cc1ccc(cc1)F)C(=O)Nc1ccc(cc1)F`, the cytotoxicity call is “active”.

For `C[C@@H]1CN([C@H](C)CO)C(=O)c2cccc(NC(=O)c3ccncc3)c2O[C@H]1CN(C)Cc1ccc2c(c1)OCO2`, the cytotoxicity call was “inactive”.

`C[C@@H]1C[C@H]1C(=O)O`: the cytotoxicity call is “inactive”.

Take `C[C@H]1CN([C@@H](C)CO)C(=O)c2cccc(NC(=O)C3CC3)c2O[C@@H]1CN(C)C(=O)NC1CCCCC1`: the cytotoxicity call is “inactive”.

Take `CC(C)NC(=O)Nc1ccc2c(c1)C(=O)N([C@@H](C)CO)C[C@@H](C)[C@@H](CN(C)C(=O)Nc1ccc(C(F)(F)F)cc1)OCCCC[C@H](C)O2`: the cytotoxicity call is “inactive”.

In the case of `COc1ccc(Oc2cc(NCCC(F)(F)F)c3ncc(-c4ccc(C(=O)NC5CC5)c(C)c4)n3n2)c(F)c1F`, the cytotoxicity call was “inactive”.

Consider `COc1ccc(CNC(=O)C[C@H]2CC[C@@H]3[C@H](COc4ccc(NC(=O)C(C)C)cc4C(=O)N3C)O2)cc1`, for which the cytotoxicity call was “inactive”.

Take `CC[C@@]1(C)N[C@H](C(=O)O)CS1`: the cytotoxicity call is “inactive”.

On to `COc1ccc(NC(=O)Nc2ccc3c(c2)C(=O)N([C@@H](C)CO)C[C@H](C)[C@@H](CN(C)Cc2ccc(Cl)c(Cl)c2)OCCCC[C@@H](C)O3)cc1`, for which the cytotoxicity call is “inactive”.

In the case of `C[C@@H]1CCCCO[C@@H](CN(C)C(=O)c2ccccc2)[C@H](C)CN([C@H](C)CO)C(=O)c2cc(NC(=O)Nc3ccc(F)cc3)ccc2O1`, the cytotoxicity call is “inactive”.

On to `Cc1ccc(S(=O)(=O)Nc2ccc3c(c2)CC(=O)N([C@H](C)CO)C[C@H](C)[C@@H](CN(C)S(=O)(=O)c2c(C)noc2C)O3)cc1`, for which the cytotoxicity call is “inactive”.

For `CCN(CCCc1ccccc1)CCCc1ccccc1.O=C(O)CC(O)(CC(=O)O)C(=O)O`, the cytotoxicity call was “inactive”.

As to `C[C@H]1CN([C@@H](C)CO)C(=O)c2cc(NS(=O)(=O)c3cccs3)ccc2O[C@@H]1CN(C)Cc1ccc(Oc2ccccc2)cc1`, the cytotoxicity call was “inactive”.

As to `COc1ccc2c3c(n(c2c1)C)[C@H](CO)N(C[C@]13CCN(CC1)C(=O)c1ccccc1F)C(=O)Nc1ccccc1F`, the cytotoxicity call is “inactive”.

Consider `COc1ccc2c3c([nH]c2c1)[C@H](CO)N(C[C@]13CN(CC2CCCCC2)C1)S(=O)(=O)c1cn(cn1)C`, for which the cytotoxicity call was “inactive”.

In the case of `C[C@@H]1CN([C@@H](C)CO)C(=O)c2cccc(NC(=O)Nc3ccccc3)c2O[C@@H]1CN(C)Cc1ccc(-c2ccccc2)cc1`, the cytotoxicity call is “active”.

For the compound `O=C(C[C@H]1C=C[C@@H](NC(=O)C2CC2)[C@@H](CO)O1)NCCCN1CCOCC1`, the cytotoxicity call was “inactive”.

For the compound `C=CC[C@@H](CC(=O)N(CCO)Cc1ccccc1)C(=O)N[C@@H](COC(=O)[C@H](CC=C)Cc1ccc(F)cc1)Cc1c[nH]c2ccccc12`, the cytotoxicity call is “active”.

As to `C[C@@H]1CN([C@H](C)CO)C(=O)CCCn2nncc2CO[C@@H]1CN(C)C(=O)Nc1ccc(N2CCN(C)CC2)cc1`, the cytotoxicity call was “inactive”.

On to `CCS(=O)(=O)N1C[C@]2(CCN(CC2)Cc2cccc(c2)OC)c2c(n(c3cc(ccc23)OC)C)[C@@H]1CO`, for which the cytotoxicity call is “inactive”.

Take `Cc1ccc(S(=O)(=O)N(C)C[C@H]2Oc3ccc(NC(=O)CCCN(C)C)cc3C(=O)N([C@@H](C)CO)C[C@@H]2C)cc1`: the cytotoxicity call is “inactive”.

For `C=CC(C)(O)CCC=C(C)C` (stereo not drawn), the cytotoxicity call was “inactive”.

In the case of `C[C@@H]1CN([C@@H](C)CO)C(=O)c2cc(NC(=O)Nc3ccc4c(c3)OCO4)ccc2O[C@@H]1CN(C)S(C)(=O)=O`, the cytotoxicity call was “inactive”.

On to `COc1ccc(S(=O)(=O)Nc2ccc3c(c2)C(=O)N([C@H](C)CO)C[C@H](C)[C@@H](CN(C)Cc2ccc(Cl)c(Cl)c2)O3)cc1`, for which the cytotoxicity call was “inactive”.

On to `COc1ccc(NC(=O)Nc2ccc3c(c2)C(=O)N([C@@H](C)CO)C[C@H](C)[C@H](CN(C)S(=O)(=O)c2ccc(OC)cc2)OCCCC[C@@H](C)O3)cc1`, for which the cytotoxicity call is “inactive”.

As to `C[C@@H]1CN([C@@H](C)CO)C(=O)c2cc(NC(=O)c3ccccc3)ccc2O[C@@H](C)CCCCO[C@@H]1CN(C)S(=O)(=O)c1ccc(Cl)cc1`, the cytotoxicity call was “inactive”.

`FC(F)(F)c1ccccc1-c1ncc(-c2ccccc2)o1`: the cytotoxicity call is “inactive”.

Consider `CCCCOc1ccc(CC(=O)NO)cc1`, for which the cytotoxicity call was “active”.

Take `O=C(O[C@@H]1Cc2c(O)cc(O)cc2O[C@@H]1c1cc(O)c(O)c2c(=O)c(O)cc([C@H]3Oc4cc(O)cc(O)c4C[C@H]3O)c-2c1)c1cc(O)c(O)c(O)c1`: the cytotoxicity call was “active”.

With `C[C@@H]1CN([C@H](C)CO)C(=O)c2cc(NC(=O)Nc3ccccc3)ccc2O[C@@H](C)CCCCO[C@@H]1CN(C)Cc1ccccc1`, the cytotoxicity call was “active”.

Take `C[C@@H]1CN([C@@H](C)CO)C(=O)c2cc(NS(=O)(=O)c3ccc(Cl)cc3)ccc2O[C@H]1CN(C)Cc1ccc(C(F)(F)F)cc1`: the cytotoxicity call was “inactive”.

Regarding `O=C(NO)c1ccncc1`, the cytotoxicity call was “inactive”.

Regarding `CC(C)NC(=O)Nc1ccc2c(c1)C(=O)N([C@H](C)CO)C[C@@H](C)[C@H](CN(C)Cc1ccccc1)OCCCC[C@@H](C)O2`, the cytotoxicity call was “inactive”.

For the compound `C[C@@H]1CN([C@H](C)CO)C(=O)c2cccc(NC(=O)Nc3cccc4ccccc34)c2O[C@@H]1CN(C)Cc1ccc(C(=O)Nc2ccccc2N)cc1`, the cytotoxicity call was “inactive”.

For the compound `COc1ccc(NC(=O)Nc2ccc3c(c2)C(=O)N([C@@H](C)CO)C[C@H](C)[C@H](CN(C)C(=O)NC2CCCCC2)OCCCC[C@@H](C)O3)cc1`, the cytotoxicity call is “inactive”.

`OCC(O)C(O)CO` (stereo not drawn): the cytotoxicity call is “inactive”.

As to `O=C(CCCCCNC(=O)OC[C@H]1C(=O)O[C@@H](Cc2ccccc2)[C@H]2[C@H]3C(=CC(=O)[C@@H]3C3CC3)CN21)NO`, the cytotoxicity call is “inactive”.

On to `C[C@H](CO)N1C[C@H](C)[C@H](CN(C)C(=O)Nc2ccc(F)cc2)OCCCC[C@H](C)Oc2ccc(NC(=O)C3CCCC3)cc2C1=O`, for which the cytotoxicity call was “inactive”.

For the compound `CC(C)NC(=O)Nc1cccc2c1O[C@@H](CN(C)Cc1ccc(C(=O)O)cc1)[C@H](C)CN([C@H](C)CO)C2=O`, the cytotoxicity call was “inactive”.

For `C[C@@H]1CN([C@H](C)CO)C(=O)c2cccc(NC(=O)Nc3cccc4ccccc34)c2O[C@H]1CN(C)C(=O)Nc1ccc(C(F)(F)F)cc1`, the cytotoxicity call is “inactive”.

As to `C[C@@H]1CCCCO[C@@H](CN(C)C(=O)Nc2cccc3ccccc23)[C@H](C)CN([C@@H](C)CO)C(=O)c2cc(NC(=O)c3ccccc3)ccc2O1`, the cytotoxicity call was “active”.

As to `CCCNC(=O)C[C@@H]1CC[C@H]2[C@H](COc3ccc(NC(=O)c4ccc5c(c4)OCO5)cc3C(=O)N2C)O1`, the cytotoxicity call was “inactive”.

For `C[C@@H]1CCCCO[C@H](CN(C)Cc2ccccc2)[C@@H](C)CN([C@H](C)CO)C(=O)c2cc(NC(=O)c3ccncc3)ccc2O1`, the cytotoxicity call was “inactive”.

For `COc1ccc(S(=O)(=O)N(C)C[C@@H]2Oc3c(NS(=O)(=O)c4ccc(F)cc4)cccc3C(=O)N([C@H](C)CO)C[C@H]2C)cc1`, the cytotoxicity call was “inactive”.

Turning to `Cc1ccc(S(=O)(=O)N(C)C[C@@H]2Oc3ccc(NC(=O)Nc4ccc(C(F)(F)F)cc4)cc3C(=O)N([C@H](C)CO)C[C@@H]2C)cc1`, the cytotoxicity call was “active”.

As for `CC(C)NC(=O)NCC[C@@H]1CC[C@@H](NC(=O)CN(C)C)[C@@H](CO)O1`, the cytotoxicity call is “inactive”.

On to `C=CCOc1nc(NCC)nc(N(C)C)n1`, for which the cytotoxicity call was “inactive”.

As for `C[C@H]1CN([C@@H](C)CO)C(=O)c2cccc(NS(=O)(=O)c3cn(C)cn3)c2O[C@H]1CN(C)C(=O)NC1CCCCC1`, the cytotoxicity call was “inactive”.

`CC(=O)N1[C@H](CO)[C@@H](c2ccccc2)[C@H]1CNC(=O)CN1CCOCC1`: the cytotoxicity call was “inactive”.

Turning to `CNc1ccc(-c2nc(N3CCOCC3)c3sc(CN(C)c4ncc(C(=O)NO)cn4)cc3n2)cn1`, the cytotoxicity call was “active”.

As to `C[C@@H]1CN([C@@H](C)CO)S(=O)(=O)c2ccc(-c3cncnc3)cc2O[C@@H]1CN(C)C(=O)NC1CCCC1`, the cytotoxicity call is “inactive”.

`C[C@@H]1CN([C@@H](C)CO)C(=O)Cc2cc(NC(=O)Nc3ccc(F)cc3)ccc2O[C@H]1CN(C)Cc1ccc(C(=O)Nc2ccccc2N)cc1`: the cytotoxicity call is “inactive”.

As to `C[C@@H]1CN([C@H](C)CO)C(=O)Cc2cc(NC(=O)Nc3ccccc3)ccc2O[C@@H]1CN(C)Cc1ccc(Oc2ccccc2)cc1`, the cytotoxicity call was “active”.

`NNC(=O)c1cccc([N+](=O)[O-])c1`: the cytotoxicity call was “inactive”.

Turning to `C[C@@H]1CN([C@@H](C)CO)S(=O)(=O)c2ccc(C#CCC3CCCC3)cc2O[C@@H]1CN(C)C(=O)CN(C)C`, the cytotoxicity call is “active”.

Consider `C[C@@H]1CN([C@H](C)CO)C(=O)c2cccc(NS(=O)(=O)c3ccccc3)c2O[C@H]1CN(C)Cc1ccc(Oc2ccccc2)cc1`, for which the cytotoxicity call was “inactive”.

For the compound `O=C(O)c1csc2c1CCCCC2`, the cytotoxicity call is “inactive”.

As for `C[C@@H]1CN([C@@H](C)CO)S(=O)(=O)c2ccc(C#CC3(O)CCCC3)cc2O[C@@H]1CN(C)C(=O)c1cccnc1`, the cytotoxicity call was “inactive”.

(Values after the antibiotic and cytotoxicity screens of Wong et al. (2023).)
